An excerpt weighted towards active compounds, which were near 5.4% of everything screened.
VACV Venus inh – inhibitors of vaccinia virus (Venus reporter). 0.46% of 330,000 active. Vaccinia virus Venus reporter expression, fluorescence. Potency, µM (series often up to 36.5 µM), for the others: top-dose activity change, negative = inhibition, hits mostly inhibitors. AID 720580; calls by dose curve; tested in A549 cells; further: nearly all actives have a fitted effect of over 30% in size
Marburg entry inh – blocks Marburg virus binding to or entry into cells. Potency, µM (highest dose often 37.8 µM), without a hit: at the highest dose activity change, negative = inhibition, most hits filed as inhibitors. 1.8% of 300,000 active. Marburg virus pseudotyped entry inhibition, cell reporter; calls by dose curve; tested in HEK293 cells
Sm TGR block – inhibitors of Schistosoma mansoni thioredoxin glutathione reductase; 3% of 360,000 active; purified TGR, DTNB reduction, TNB absorbance 405 nm; AID 485364; Potency, µM (highest dose often 114 µM), without a hit: at the highest dose activity change, negative = inhibition, most hits filed as inhibitors; Q962Y6; active means well fitted inhibition curve with a large enough effect; inconclusive means small, poorly fitted or top-dose-only effect; inactive means no such curve, though single readings can be large or run the other way; further: nearly all actives have a fitted effect of over 60% in size
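First, TGR (20 nM dispensed) and NADPH were mixed with compound. Second, a 15 min room-temperature incubation followed. Third, further NADPH and then DTNB were added to start the reaction. Finally, TNB absorbance was monitored kinetically.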
Vaccinia mCherry – inhibitors of vaccinia virus infection (mCherry reporter signal); Vaccinia virus mCherry reporter infection, fluorescence; Potency, µM (doses to about 36.5 µM), for inactives: at the highest dose activity change, negative = inhibition, hits mostly inhibitors; 0.63% of 310,000 active; AID 720579; calls by dose curve; tested in A549 cells; further: nearly all actives have a fitted effect of over 35% in size
LASV entry inh – blocks Lassa virus binding to or entry into cells; Lassa virus pseudotype entry inhibition, cell reporter; Potency, µM (series often up to 37.9 µM), for inactives: at the top dose activity change, negative = inhibition, actives largely listed as inhibitors; AID 540256; 1.2% of 300,000 active; calls by dose curve; tested in HEK293 cells; further: nearly all actives have a fitted effect of over 50% in size
FMDV inh – foot and mouth disease virus antiviral activity. FMDV antiviral cell-based qHTS. Potency, µM (series often up to 57.9 µM), inactives show at the highest dose activity change, negative = inhibition, hits mostly inhibitors. 1.2% of 410,000 active. AID 1159524; calls by dose curve; tested in HEK293T cells; further: read-out not given here; nearly all actives have a fitted effect of over 45% in size
* = called active by the depositor; i = inactive; ? = inconclusive; . = no result given; ! = not active in a repeat; [ ] = remark or other dose. On the % scale 0 is the no-effect control and ±100 the full control effect; potency means the concentration at half of the fitted maximal effect.

SMILES	VACV Venus inh	Marburg entry inh	Sm TGR block	Vaccinia mCherry	LASV entry inh	FMDV inh
Cn1c(O)c(N=Nc2ccc(F)cc2)c2ccccc21	-3%	7%[46.1 µM]	-11%	?	?	35%
S=C(N/N=C/c1ccc2ncccc2c1)Nc1ccccc1	11µM*	.	7%	7.9µM*	.	6%
CCOc1ccc(NC(=O)CSc2nc(-c3ccccc3)c3cc(OCC)ccc3n2)cc1	?	-28%[46.1 µM]	7%	?	-2%[46.1 µM]	-3%
Cc1ccc2c(c1)CN(C(=O)CC(c1ccccc1)c1ccco1)CC(C)O2 (configuration not stated)	-26%	.	.	?	.	-6%
COc1ccc2cc(/C=C/C(=O)c3ccco3)c(Cl)nc2c1	.	.	45µM*	.	.	.
COC(=O)c1ccc(C2Nc3c(C)cc(C)cc3C3C=CCC32)cc1 (configuration not stated)	-4%	-16%[46.1 µM]	1.1µM*	-6%	-2%[46.1 µM]	-17%
CCCCCCSC1=C(C#N)C(c2ccc(C)o2)CC(=O)N1 (configuration not stated)	-23%	-6%	45µM*	-1%	-19%	.
Cc1cccc(NC(=O)C2CCCN(S(=O)(=O)c3ccc4c(c3)CCCC(=O)N4)C2)c1 (configuration not stated)	2%	.	5%	-2%	17%[46.1 µM]	?
CCCCC(=O)OCC(=O)C1(O)Cc2c(O)c3c(c(O)c2C(OC2CC(NC(=O)C(F)(F)F)C(O)C(C)O2)C1)C(=O)c1c(OC)cccc1C3=O (configuration not stated)	i	?	.	374%	?	-3%
Cc1ccc(CNC(=O)CN2N=C(c3ccc(C)cc3)CCC2=O)cc1	-8%	.	9%	-8%	-2%[46.1 µM]	-11%
CCN(CC)CCN1C(=O)C(=O)/C(=C(\O)c2ccc(F)cc2)[C@@H]1c1ccncc1	.	-20%	.	.	.	.
COc1cccc(N=Cc2c(O)n(Cc3ccco3)c(=O)[nH]c2=O)c1	.	.	25µM*	.	.	-9%
CCn1c2ccccc2c2cc(/C=N/n3c(-c4cc(C)[nH]n4)n[nH]c3=S)ccc21	-29%	5µM*	-32%	-16%	?	0%
CN(C)CCCn1c(-c2ccccc2)nc(=S)c2c1CCCC2	.	-2%	45µM*	.	-12%	23%
Cc1ccccc1NC(=O)Cn1c(CCC(=O)O)ccc1-c1cccs1	1%	0%[46.1 µM]	40µM*	2%	-19%	-25%
Cc1cc(/C=C(/C#N)c2nc3ccccc3[nH]2)c(C)n1-c1cccc([N+](=O)[O-])c1	?	?	4%	.	10µM*	0%
NC1=NC(=O)/C(=C\c2ccc(-c3ccc(Cl)cc3)o2)S1	-7%	.	-24%	i	.	27%
O=C(OCCCc1cc2ccccc2c(=O)o1)c1ccccc1C(F)(F)F	-7%	.	11µM*	-3%	.	-5%
OC1(c2cccc(C(F)(F)F)c2)CCN(c2ncnc3c2[nH]c2ccc(F)cc23)CC1	11µM*	4µM*	8%	.	14µM*	?
COc1cccc2cc(C(C)N(CCCN3CCOCC3)C(=S)Nc3cccc(C)c3)oc12 (configuration not stated)	-19%	10µM*	8%	-3%	?	-16%
CN1CCC(=C2c3ccccc3CC(=O)c3sccc32)CC1	-11%	?	50µM*!	-20%	?	?
COc1ccc(OC)c(NC(=O)CCNC(=O)Cn2cnc3ccccc3c2=O)c1	-8%	-1%[46.1 µM]	?	-16%	20%[46.1 µM]	-19%
CCOc1ccc2[nH]c3c(N4CCN(C(=O)c5ccco5)CC4)ncnc3c2c1	-24%	?	-1%	13µM*	?	-20%
CCOC(=O)c1cc(OC(=O)c2cccs2)n(-c2ccccc2)n1	-10%	16%	40µM*	-3%	-19%[14.3 µM]	-2%
Cc1cccc(-c2nc(CS(=O)CC(=O)NCc3cccs3)c(C)o2)c1 (configuration not stated)	-11%	.	-23%	-28%	.	23%
SMILES	VACV Venus inh	Marburg entry inh	Sm TGR block	Vaccinia mCherry	LASV entry inh	FMDV inh
CCOC(=O)c1cc2c(ccn2C)n1Cc1cc(C)ccc1C	.	-18%	-2%	.	1%	0%
CCNc1nc(NC(C)(C)C)nc(N2CCCC2)n1	-26%	3.2µM*	-4%	-13%	?	-26%
COC(=O)c1ccc2c(c1)C(C)(C)C(/C=C/c1ccc(OC)c(OC)c1OC)=[N+]2C	87%	?	-48%	-16%[1.46 µM]	?	16µM*
CCC(Cc1ccccc1)NC(=O)c1csc2c1CCCCC2 (configuration not stated)	-6%	-11%[46.1 µM]	24%	-12%	.	15%
COc1cc(N(Cc2ccccc2)Cc2ccccc2)c2ncn(C(C)C)c2c1	-14%	.	3%	-18%	.	-20%
Cc1ncc(CO)c(/C=N/N=C/c2ccccc2O)c1O	-10%	28%	-16%	i	?	3%

Assay outcomes as filed in PubChem.
